PubChem BioAssay (NCI)
Compounds without any hit were thinned out: in the full panel of roughly 83,000, 20% have a hit.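 Testing used 96-well plates and a 48-hour single-concentration exposure. Example: -40 means 40% of the starting cells died.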 A number with no mark means an inactive call. The source made the active and inactive calls. The calls were made as follows: active = growth percent below 10; inactive = the rest.

How the values were obtained:
Test in all cases: NCI-60 one-dose screen, 48 h (100 = growth as untreated, 0 = no growth, -100 = all killed)
Conditions in all cases: 10 µM unless noted
NCI-H23 lung = system: NCI-H23 lung
NCI-H226 lung = system: NCI-H226 lung
NCI-H322M lung = system: NCI-H322M lung
HOP-62 NSCLC = system: HOP-62 NSCLC
NCI-H460 lung = system: NCI-H460 lung
HOP-92 NSCLC = system: HOP-92 NSCLC
NCI-H522 lung = system: NCI-H522 lung
A549/ATCC NSCLC = system: A549/ATCC NSCLC
786-0 renal = system: 786-0 renal
COLO 205 colon = system: COLO 205 colon

| SMILES | growth (NCI-H23 lung) | growth (NCI-H226 lung) [%] | growth (NCI-H322M lung) | growth (HOP-62 NSCLC) | growth (NCI-H460 lung) | growth (HOP-92 NSCLC) | growth (NCI-H522 lung) | growth (A549/ATCC NSCLC) | growth (786-0 renal) | growth (COLO 205 colon) |
| --- | --- | --- | --- | --- | --- | --- | --- | --- | --- | --- |
| CC(C)C(/C=C/c1[nH]ncc1-c1cc(Cl)ccc1O)N1CCOCC1 (stereo not given) | 96.7% | 85.2 | 88.7% | 92.3% | 105% | 88.4% | 95.8% | 96.7% | 101% | 109% |
| NS(=O)(=O)c1nnc(/N=C/c2c(O)[nH]c3ccccc23)s1 | 96.3% | 95 | 104% | 86.6% | 105% | 88.1% | 99.9% | 108% | 98.2% | 115% |
| CN1CCN(c2ccc(Nc3nc(NCCCNS(=O)(=O)c4ccc(C(F)(F)F)cc4)c4sccc4n3)cc2)CC1 | 2.34% (active) | 57.9 | -1.68% (active) | -49.1% (active) | -47.8% (active) | -55.9% (active) | -85.6% (active) | -12.1% (active) | -82.2% (active) | -76% (active) |
| CC(O)c1cccc(/C(N)=N/C(N)=N/c2nc3ccccc3s2)c1 (stereo not given) | 91.6% | 85.9 | 97.4% | 98.6% | 85.4% | 97.6% | 96.9% | 82% | 101% | 109% |
| O=C(/C=C/c1csc(Br)n1)NO | 38.4% | 82.9 | 33.1% | 35.5% | 25.7% | -2.53% (active) | 7.37% (active) | 23.5% | 52.3% | 11.6% |
| CCCc1[nH]c(-c2cc(N)ccc2Cl)c2c1C(=O)CCCC2 | 93.3% | 98.1 | 89.1% | 94.5% | 102% | 81.6% | 90.9% | 91.9% | 91% | 121% |
| COc1cc2oc(-c3cccc(NC(=O)[C@@H](N)C(C)C)c3)cc(=O)c2c(OC)c1OC | 103% | 107 | 102% | 103% | 103% | 91.9% | 92.7% | 94.6% | 87.1% | 111% |
| CCN(CC)c1ccc(/C=N/NC(=O)c2ccc(S(N)(=O)=O)cc2)c(O)c1 | 20.7% | 43.1 | 22.1% | 11.6% | 4.16% (active) | 53.1% | 15.1% | 16% | 4.11% (active) | 14.3% |
| COc1cc2oc(-c3cccc(NC(=O)c4cccc([N+](=O)[O-])c4)c3)cc(=O)c2c(OC)c1OC | 69% | 62.8 | 82.4% | -36.4% (active) | 51.2% | -0.118% (active) | 58.5% | 43.8% | 65.6% | 85.8% |
| O=C(Nc1ccc(Cl)c(C(F)(F)F)c1)Nc1ccc2c(ccn2C(=O)c2cccc(F)c2)c1 | 10.3% | 36.5 | 73.1% | 54.5% | 13.2% | 5.69% (active) | 5.03% (active) | 30.6% | 42.4% | 25.3% |
| C#CCN(C)CCCOc1ccc(NCc2ccc(C(=O)NO)cc2)cc1Cl | 21.3% | 46.6 | 31.8% | 24.8% | 24.8% | -5.78% (active) | 13.7% | 20% | 38.9% | 3.71% (active) |
| Cc1cc(C)cc(NC2=C(Cl)C(=O)c3nc(C)ccc3C2=O)c1 | 22.1% | 28.5 | 91.7% | 101% | 93.1% | 118% | 19% | 73.7% | 79% | 107% |
| C/C(=N/N)c1nnn(-c2ccc(Br)cc2)c1C | 99.6% | 91.5 | 95.7% | 93.7% | 102% | 93.4% | 91.5% | 99.4% | 103% | 115% |
| CC[C@]12C=CCN3CC[C@@]4(c5ccc(OC)cc5N(C)[C@H]4[C@@](O)(C(=O)OC)[C@@H]1OC(=O)CCN1CCc4ccccc4C1)[C@@H]32 | 81.9% | 98.9 | 96.1% | 87.5% | 96.8% | 40.1% | 101% | 87.8% | 92.7% | 74.3% |
| O=C(CSc1nc2ccccc2c(=O)n1-c1ccccc1)Nc1ccc(S(=O)(=O)Nc2nccs2)cc1 | 86.1% | 73.6 | 77% | 80.4% | 85.2% | 89.4% | 26.7% | 84.4% | 66.1% | 103% |
| CNC(=O)Nc1ccc(Nc2cc(-c3ccc(-n4cccn4)cc3)[nH]n2)c(C)c1 | 102% | 104 | 101% | 106% | 97.3% | 173% | 96.1% | 102% | 111% | 124% |
| Cc1ccc2c(n1)C(=O)C(Cl)=C(Nc1cccc(C(=O)OC(C)(C)C)c1)C2=O | 73.7% | 82.8 | 112% | 108% | 101% | 88.8% | 60.6% | 106% | 99.8% | 119% |
| CCCC/C(=C\c1ccc(O)c(O)c1)C(=O)NC(Cc1ccccc1)C(=O)C(=O)NCCc1ccc(OC)cc1 (stereo not given) | 92.2% | 92.7 | 100% | 98.2% | 102% | 86.2% | 87.7% | 103% | 104% | 110% |
| CCNC(=O)Oc1ccc(/C(=C(/C)c2ccc(OC)cc2)c2ccc(OCCN3CCCCCC3)cc2)cc1 | 52.8% | 87.4 | 80.9% | 31.9% | 16.7% | 49.5% | 93.1% | 54.4% | 35.5% | -41.1% (active) |
| O=C1C(SCc2ccccc2)=C(Cl)CN1c1ccc(Cl)cc1 | 80.5% | 99 | 98.2% | 109% | 106% | 104% | -59.6% (active) | 101% | 103% | 119% |
| COc1ccccc1/C=C/C(=O)c1nnn(-c2ccc(F)cc2)c1C | 42.9% | 53.1 | 70.6% | 72.2% | 28.4% | 72.9% | 54% | 41.7% | 84.5% | 72.4% |
| O=C(O)c1ccc(-n2c(=O)n(-c3cccc(C(F)(F)F)c3)c(=O)c3cc(-c4ccc(F)cc4F)ccc32)cc1 | -4.43% (active) | 10.4 | 8.23% (active) | 6.54% (active) | 5.81% (active) | -28.5% (active) | -7.88% (active) | 10% | 22.3% | 65.1% |
| C[C@]12CC[C@H]3[C@@H](CC=C4C[C@@H](O)CC[C@@]43C)[C@@H]1CC[C@@H]2[C@](C)(O)CCc1cccnc1 | 52.5% | 73.4 | 79.5% | 61.3% | 63.5% | 66.8% | 36.6% | 70.1% | 80.8% | 70.8% |
| Cc1ccc2c(n1)C(=O)C(Cl)=C(Nc1ccc(C)c(C)c1)C2=O | 11.7% | 36 | 60.9% | 60.2% | 46.4% | 105% | 58.9% | 24.5% | 104% | 105% |
| C=C(C)[C@@H]1CC[C@]2(COP(=O)(OCC)OCC)CC[C@]3(C)[C@H](CC[C@@H]4[C@@]5(C)CC[C@H](OP(=O)(OCC)OCC)C(C)(C)[C@@H]5CC[C@]43C)[C@@H]12 | 13.5% | 28.3 | 59.6% | 63.5% | 22.3% | 42.2% | 35.5% | 28.4% | 72.8% | 44.2% |
| CC1=C(C)C(=O)C(Nc2ccc(C)cc2)=C(Br)C1=O | 87.7% | 86.5 | 104% | 83.2% | 102% | -35.8% (active) | 96.1% | 100% | 106% | 124% |
